Screening data deposited in PubChem BioAssay by National Center for Advancing Translational Sciences (NCATS).
The list is not random: actives were taken first. Their share in the collection is about 6%.
D1 antag – Antagonist of Human D 1 Dopamine Receptor: qHTS | activity change, negative = inhibition, % at 10 µM | HEK293 TREx D1 cells, calcium flux, dopamine EC80; stronger effect = lower value | D(1A) dopamine receptor (Homo sapiens), P21728 | 3.2% of 360,000 active; in the data active means activity change below about -30%; further: on the % scale 0 is the no-effect control and ±100 the full control effect
Target sequence (P21728 whole entry, looked up): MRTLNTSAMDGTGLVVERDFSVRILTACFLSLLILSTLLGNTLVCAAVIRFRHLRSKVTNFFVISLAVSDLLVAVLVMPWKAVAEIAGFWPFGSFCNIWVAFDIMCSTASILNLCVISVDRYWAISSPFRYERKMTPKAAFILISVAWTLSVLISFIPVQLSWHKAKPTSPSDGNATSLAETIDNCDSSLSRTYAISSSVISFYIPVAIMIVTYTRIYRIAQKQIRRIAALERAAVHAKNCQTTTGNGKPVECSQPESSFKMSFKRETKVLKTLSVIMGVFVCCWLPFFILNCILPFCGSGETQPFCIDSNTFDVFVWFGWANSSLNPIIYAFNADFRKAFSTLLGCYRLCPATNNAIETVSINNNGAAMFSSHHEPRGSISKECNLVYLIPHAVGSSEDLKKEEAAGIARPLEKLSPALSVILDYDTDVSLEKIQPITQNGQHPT
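Kinetic fluorescence of a calcium dye serves as the read-out. D1-expressing Hek293 Trex cells, induced overnight at 30 C, are exposed to compound for 180 s before an EC80 dopamine addition, then read 180 s further.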
D1 ag – Allosteric Agonists of the Human D1 Dopamine Receptor: qHTS; D(1A) dopamine receptor (Homo sapiens), P21728; HEK293 T-REx D1 cells, calcium flux, agonist mode; 1% of 360,000 active; activation, % at 2 µM; in the data active means activation above about 30%; further: 0% is about no effect
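Agonism was scored from calcium flux recorded over 180 s (1 read/s) after pintool compound addition, following a 10-cycle baseline. Cells were inducible force-coupled HEK293 TREx D1, plated overnight at 30 C and loaded with no-wash calcium dye.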
D3 ag – qHTS of D3 Dopamine Receptor Agonist: qHTS; D(3) dopamine receptor (Homo sapiens), P35462; D3R DiscoveRx beta-arrestin cells, luminescence, 90 min; max activation, %; 0.58% of 410,000 active; AID 652048, 2013; in the data active means max activation above about 30%; further: 0% is about no effect
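Agonist mode: compounds and dopamine controls were applied to plated cells for 90 min at 37 degrees C after an overnight attachment at 1500 cells/well. Luminescent read-out followed 30 - 60 minutes at room temperature with DiscoveRx detection reagent.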
D1 potentiator – Potentiators of Human D1 Dopamine Receptor: qHTS; 0.036% of 360,000 active; D(1A) dopamine receptor (Homo sapiens), P21728; HEK293 TREx D1 cells, calcium flux, dopamine EC20 potentiation; potentiation, % at 10 µM; AID 504651, 2011; in the data active means potentiation above about 30%; further: 0% is about no effect
D3 antag – qHTS of D3 Dopamine Receptor Antagonist: qHTS; 2.5% of 360,000 active; max response, negative = inhibition, %; AID 652054, 2013; D3R cells, DiscoveRx beta-arrestin luminescence, antagonist mode; stronger effect = lower value; in the data active means max response below about -50%; inconclusive means no clear call, values can overlap the other calls; further: on the % scale 0 is the no-effect control and ±100 the full control effect
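Cells expressing the human receptor were seeded at 1500 cells/well, incubated overnight at 37 degrees C in 5% CO2, then exposed to library compounds with dopamine controls for 90 minutes at 37 degrees C before luminescent detection.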
The depositor's hits bear a star; u = inconclusive; x = no result given.

SMILES	D1 antag	D1 ag	D3 ag	D1 potentiator	D3 antag
COc1cc(CNCc2ccncc2)cc(Br)c1OCc1ccccc1F	-31*	10	15	-5	8
Cc1ccc(-c2cc(C(=O)N3CCCCC3)c3ccccc3n2)cc1C	43	35*	1	3	19
O=C(Cn1c(SCC(=O)N2CCc3ccccc32)nc2ccccc21)NC1CCCC1	23	-1	-21	-7	-76*
CCOC(=O)c1c(C)[nH]c(CCC(=O)Nc2cc(C)ccc2OC)c1C	-10	2	-5	-5	x
O=C(c1ccccc1)N1CCN(Cc2c[nH]c3ccccc23)CC1	16	6	2	-7	-85*
COc1cc(OC)cc(C(=O)Oc2c(CN3CCOCC3)cc(Cl)c3cccnc23)c1	18	3	-22	-1	-64*
O=C(c1ccc2c(c1)OCO2)N1CCC(Cc2ccccc2)CC1	-40*	7	-8	-5	-12
COC(=O)c1ccc(COc2ccccc2/C=C(\C#N)C(=O)Nc2c(C)cccc2C)cc1	6	5	9	-8	5
CCOc1ccc(NS(=O)(=O)c2ccc3[nH]cc(C(=O)NCC4CCCO4)c(=O)c3c2)cc1 (configuration not stated)	-12	5	-2	-3	-55*
Cc1ccc(NC(=O)[C@H](NC(=O)[C@@H]2Cc3ccccc3CN2)c2ccccc2)c(C)c1	9	1	0	2	-23
C=CC[C@H](CC(=O)N(CCO)Cc1ccccc1)C(=O)N[C@@H](C)COC(=O)[C@H](CC=C)CC(=O)OC(C)(C)C	x	x	43*	x	17
O=C(CSCc1c(F)cccc1Cl)Nc1cccnc1	0	9	-1	-8	1
Cc1ccc(C)c(NC(=O)c2nc(S(C)(=O)=O)ncc2N(Cc2ccc(C(C)(C)C)cc2)Cc2ccco2)c1	-9	6	-11	0	x
COc1cccc(CNC(=O)CN2N=C(c3ccc(C)cc3)CCC2=O)c1	-8	0	33*	2	x
CC(=O)N(c1ccc2oc(=O)sc2c1)S(=O)(=O)c1cccs1	9	1	6	-3	-51*
Cc1cccc(CNC(=O)c2cc3cc(S(=O)(=O)N4CCCCC4)ccc3n2C)c1	-46*	4	-5	-4	x
CCn1c(SCC(=O)NNC(=O)Cc2ccccc2)nnc1-c1ccccc1	-29	-1	-10	-5	-51*
CSc1ccc(CNCc2ccc3c(c2)OCO3)cc1	-4	36*	-17	-4	-22
COc1cc(OC)cc(C(=O)NC(=S)N2CCCCCC2)c1	-3	2	-3	-1	-18
O=C(NCc1ccccc1)c1nc(S(=O)(=O)Cc2ccc(F)cc2)ncc1Cl	-46*	1	-23	-2	x
N#Cc1c(C(F)(F)F)cc(-c2cccs2)nc1SCC(=O)Nc1ccc(Cl)cc1	6	81*	6	2	x
O=C1c2ccccc2NC(c2cccc(F)c2)N1Cc1ccco1 (configuration not stated)	3	0	-25	2	-61*
CN(C)CCOCCOc1ccc(Cl)cc1C(C)(C)C	-3	26	-12	-9	u
CCCNC(=O)C1(C)CCCN(C(=O)c2ccc3c(c2)CCO3)C1 (configuration not stated)	x	x	3	x	41
COc1cc(C(=O)NCCc2sc(-c3cccc(F)c3)nc2C)cc(OC)c1OC	-17	0	8	1	x
SMILES	D1 antag	D1 ag	D3 ag	D1 potentiator	D3 antag
CCCS(=O)(=O)c1nc(S(=O)(=O)c2ccc(C)cc2)c(NCCCOC(C)C)s1	-41*	36*	6	-2	x
c1cncc(-c2nc(-c3ccco3)cs2)c1	3	1	-4	8	-63*
Cc1ccc(OCCSc2nc3ccccc3n2CC(=O)N2CCOCC2)cc1	-20	19	-2	-4	x
CCc1nnc(NC(=O)Cc2ccc(S(=O)(=O)N3CCCCC3)cc2)s1	-32*	14	5	x	8
Cc1c(CC(=O)NCCc2ccccc2F)c(=O)oc2c(C)c3occ(C(C)(C)C)c3cc12	10	0	3	-1	x
O=C(c1cccc(F)c1)N1CCN(S(=O)(=O)c2ccccc2)CC1	-8	-1	1	-9	3
Cc1c(CCC(=O)NCCCn2ccnc2)c(=O)oc2c(C)c3occ(C(C)(C)C)c3cc12	-1	2	4	-5	-5
COc1ccccc1CN1C[C@@H]2C[C@@H](c3[nH]c4c(C)cccc4c3C)N3CCC[C@@]23C1=O	70	44*	6	32*	24
CCOC(=O)c1c(C)cc(O)cc1O	x	x	38*	x	10
COc1ccc(C)cc1N/C(N)=N/c1nc(C)cc(C)n1	-75*	11	1	-6	0
Cc1ccc(CNC(=O)c2ccc(CSCc3ccc(Cl)cc3)o2)cc1	-13	19	-7	-2	x
COc1ccccc1CNS(=O)(=O)c1cnc(N)nc1	-11	1	2	-1	x
COc1cccc(CN2CCN(c3cccc(C(F)(F)F)c3)CC2)c1OC	-8	1	-29	-5	-73*
COc1cccc(N2C(=O)CC(c3c[nH]c4ccccc34)C2=O)c1 (configuration not stated)	-5	-1	0	2	-14
CCOc1ccc(CNc2ccc(N3CCOCC3)c(C(=O)O)c2)cc1	-56*	4	1	-11	0
COCCNC(=S)NC1CC2CCCC(C1)N2Cc1cccs1 (configuration not stated)	2	-1	-39	-4	u
CC(=O)c1cccc(NC(=O)CCCSc2ccccc2)c1	-39*	15	3	x	-13
CCN(CC)c1ccc(N=Nc2ccc(S(=O)(=O)N(C)C)cc2)c(S(=O)(=O)NCC[n+]2ccccc2)c1	x	x	9	x	x
O=C(C1CCCCN1S(=O)(=O)c1ccccc1)N1CCN(C(c2ccccc2)c2ccccc2)CC1 (configuration not stated)	-30*	8	-22	2	-3
CCCn1nc2cc(C(=O)NCc3ccc4c(c3)OCO4)ccc2c1OCC	-5	4	-6	3	-13
